SMILES strings stand for the structures. Results filed as inconclusive are left out. Active and inactive are the calls of the source. Unless noted, the rule behind the calls is not given here.

The record followed here is PubChem BioAssay (NCATS).

A short description of assay [1]: qHTS profiling of the MIPE4 collection as inhibitors of Plasmodium falciparum (3D7) proliferation (AID 743344).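 Note: scaled between DMSO vehicle wells and 0.29 µM artemisinin as full inhibition.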 The note with it: P. falciparum 3D7 in erythrocytes, SYBR Green DNA fluorescence, 72 h; at 28.5 µM unless noted. The gist of the method:
(§1)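 Erythrocytes infected with P. falciparum (0.3% parasitemia, 2.5% hematocrit) incubated with compounds 72 h at 37 C, 5% CO2. Lysis with saponin/Triton buffer containing SYBR Green I, overnight at room temperature in the dark; DNA fluorescence (485/535 nm) normalised to 0.29 uM artemisinin and DMSO.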

The nature of assay [2]: qHTS profiling of the MIPE4 collection as inhibitors of Plasmodium falciparum (DD2) proliferation (AID 743345). Particulars: P. falciparum Dd2 in erythrocytes, SYBR Green DNA, 72 h; at 28.5 µM unless noted. The gist of the method:
as §1

The nature of assay [3]: qHTS Assay for Identifying Gametocytocidal Compounds (AID 743244; active = well fitted curve in the direction sought with a large enough effect;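 note: % is set by controls: 0 for no effect and ±100 for the full control effect; actives lower the fluorescent signal which means gametocytes are killed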). Particulars: P. falciparum 3D7 stage III-V gametocytes, alamarBlue, 72 h; max response: stronger effect = lower value. The gist of the method:
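P. falciparum 3D7 stage III–V gametocytes (20,000 cells/well) were exposed to compounds for 72 h at 37 °C, 5% CO2. AlamarBlue was then added for 24 h; decreased resorufin fluorescence (Ex 525/Em 598 nm) indicated loss of viability.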

In turn, `COc1cc(NCc2ccc3nc(N)nc(N)c3c2C)cc(OC)c1OC` registered a parasite growth, % of DMSO control in assay [1] of 15.9%. The parasite growth remaining, % of DMSO control (lower = more inhibition) in assay [2] was found to be 7.41%.
`CC(C)(C)NC(=O)[C@H]1CC[C@H]2[C@@H]3CC[C@H]4NC(=O)C=C[C@]4(C)[C@H]3CC[C@]12C`: the parasite growth remaining, % of DMSO control (lower = more inhibition) in assay [2] worked out at 91.7%.
On to `CCCCOc1ccc(CC(=O)NO)cc1`, for which the max response in assay [3] is 1.51% (inactive). In addition, the parasite growth remaining, % of DMSO control (lower = more inhibition) in assay [2] came out at 14.7%.
On to `CNS(=O)(=O)Cc1ccc2[nH]cc(CCN(C)C)c2c1`, for which the max response in assay [3] was 0.507% (inactive). The compound further showed a parasite growth, % of DMSO control in assay [1] of 64.4%. In assay [2], the parasite growth remaining, % of DMSO control (lower = more inhibition) was 70.9%.
Consider `CC(C(=O)O)c1ccc2c(c1)CC(=O)c1ccccc1S2` (configuration not stated), for which the max response in assay [3] is 43% (inactive). In addition, the parasite growth remaining, % of DMSO control (lower = more inhibition) in assay [2] turned out to be 92.6%.
As for `CCOc1cc(N)c(Cl)cc1C(=O)NCC1CN(Cc2ccc(F)cc2)CCO1` (configuration not stated), the max response in assay [3] was 1.28% (inactive). Also, the parasite growth remaining, % of DMSO control (lower = more inhibition) in assay [2] was determined as 101%.
For `CC(C)OC(=O)C(C(=O)OC(C)C)=C1SC=CS1`, the max response in assay [3] is 13.6% (inactive). For the same compound, in assay [2], the parasite growth remaining, % of DMSO control (lower = more inhibition) was 117%.
The like results for `COc1ccc(C(=O)CC(=O)c2ccc(C(C)(C)C)cc2)cc1` were, in that order, 7.37% (inactive) and 88.2%.
The like results for `CCN(C)C(=O)Oc1cccc([C@H](C)N(C)C)c1` were, in that order, -3.35% (inactive) and 17.2%.
For `CC(N)C12CC3CC(CC(C3)C1)C2` (configuration not stated) the same measures were 26.1% (inactive) and 12.6%.
As for `COc1c(N2CCNC(C)C2)c(F)cc2c(=O)c(C(=O)O)cn(C3CC3)c12` (configuration not stated), in assay [3], the max response was -5.93% (inactive). Besides, the parasite growth remaining, % of DMSO control (lower = more inhibition) in assay [2] is 11.3%.
The like results for `COCCCOc1cc(C[C@@H](C[C@H](N)[C@@H](O)C[C@H](C(=O)NCC(C)(C)C(N)=O)C(C)C)C(C)C)ccc1OC` were, in that order, 13.7% (inactive) and 119%.
For `O=c1oc2c(O)c(O)cc3c(=O)oc4c(O)c(O)cc1c4c23` the same measures were 10.2% (inactive) and 7.22%.
The like results for `O=S(=O)(O)CCS` were, in that order, -4.29% (inactive) and 108%.
In turn, `O=C(NCC1CN(c2ccc(N3CCOCC3=O)cc2)C(=O)O1)c1ccc(Cl)s1` (configuration not stated) came in with a parasite growth, % of DMSO control in assay [1] of 74.4%. Moreover, in assay [2], the parasite growth remaining, % of DMSO control (lower = more inhibition) was 94.4%.
As for `CN1CCN(c2c(F)cc3c(=O)c(C(=O)O)cn4c3c2OCN4C)CC1`, in assay [3], the max response was 0.61% (inactive). The parasite growth remaining, % of DMSO control (lower = more inhibition) in assay [2] amounted to 95.5%.
For `Cc1cccc(Nc2ccncc2S(=O)(=O)NC(=O)NC(C)C)c1` the same measures were -10.6% (inactive) and 104%.
As for `CC(C)(C)C(=O)OCOP(=O)(COCCn1cnc2c(N)ncnc21)OCOC(=O)C(C)(C)C`, the max response in assay [3] is 4.48% (inactive). Moreover, the parasite growth remaining, % of DMSO control (lower = more inhibition) in assay [2] was determined as 96.8%.
As for `CN(CCOc1ccc(CC2SC(=O)NC2=O)cc1)c1ccccn1` (configuration not stated), in assay [3], the max response was 11.4% (inactive). Further, the parasite growth remaining, % of DMSO control (lower = more inhibition) in assay [2] was 93.4%.
The like results for `N[C@@H](C(=O)N[C@@H]1C(=O)N2C(C(=O)O)=C(Cl)CS[C@H]12)c1ccccc1` were, in that order, 19.9% (inactive) and 96.8%.
For `CCOC(=O)c1ccc(OC(=O)CCCCCN=C(N)N)cc1` the same measures were -8.62% (inactive) and 89.5%.
With `CCOC(=O)[C@H](CCc1ccccc1)N[C@H]1CCc2ccccc2N(CC(=O)O)C1=O`, in assay [1], the parasite growth, % of DMSO control came to 9.1%. In assay [2], the parasite growth remaining, % of DMSO control (lower = more inhibition) amounted to 9.11%.
As for `O=C(O)CSCC(=O)NC1CCSC1=O` (configuration not stated), in assay [3], the max response is -6.62% (inactive). For the same compound, in assay [2], the parasite growth remaining, % of DMSO control (lower = more inhibition) stood at 139%.
On to `CCC(=O)O[C@]1(C(=O)CCl)[C@@H](C)C[C@H]2[C@@H]3CCC4=CC(=O)C=C[C@]4(C)[C@@]3(F)[C@@H](O)C[C@@]21C`, for which the max response in assay [3] is 4.44% (inactive). Also, in assay [2], the parasite growth remaining, % of DMSO control (lower = more inhibition) came out at 55.4%.
The like results for `COC(=O)Nc1nc2ccc(Sc3ccccc3)cc2[nH]1` were, in that order, 2.65% (inactive) and 99.3%.
For `CC(C)C1CCC(C(=O)N[C@H](Cc2ccccc2)C(=O)O)CC1` (some centres not stated), the max response in assay [3] is 6.84% (inactive). Moreover, the parasite growth remaining, % of DMSO control (lower = more inhibition) in assay [2] worked out at 118%.
